Compound activity deposited in PubChem by National Center for Advancing Translational Sciences (NCATS).
A selection: hits, their analogues and other compounds. The true share with any hit is near 19%.
TDP1 inh: inhibitors of human tyrosyl-DNA phosphodiesterase TDP1 | Q9NUW8 | recombinant TDP1, AlphaScreen DNA substrate cleavage | Potency, µM (doses to about 130 µM), without a hit: at the highest dose activity change, negative = inhibition, most hits filed as inhibitors | 350,000 compounds, 0.28% hits; further: potency means the concentration at half of the fitted maximal effect; nearly all actives have a fitted effect of over 40% in size
Target sequence (Q9NUW8 whole entry, looked up): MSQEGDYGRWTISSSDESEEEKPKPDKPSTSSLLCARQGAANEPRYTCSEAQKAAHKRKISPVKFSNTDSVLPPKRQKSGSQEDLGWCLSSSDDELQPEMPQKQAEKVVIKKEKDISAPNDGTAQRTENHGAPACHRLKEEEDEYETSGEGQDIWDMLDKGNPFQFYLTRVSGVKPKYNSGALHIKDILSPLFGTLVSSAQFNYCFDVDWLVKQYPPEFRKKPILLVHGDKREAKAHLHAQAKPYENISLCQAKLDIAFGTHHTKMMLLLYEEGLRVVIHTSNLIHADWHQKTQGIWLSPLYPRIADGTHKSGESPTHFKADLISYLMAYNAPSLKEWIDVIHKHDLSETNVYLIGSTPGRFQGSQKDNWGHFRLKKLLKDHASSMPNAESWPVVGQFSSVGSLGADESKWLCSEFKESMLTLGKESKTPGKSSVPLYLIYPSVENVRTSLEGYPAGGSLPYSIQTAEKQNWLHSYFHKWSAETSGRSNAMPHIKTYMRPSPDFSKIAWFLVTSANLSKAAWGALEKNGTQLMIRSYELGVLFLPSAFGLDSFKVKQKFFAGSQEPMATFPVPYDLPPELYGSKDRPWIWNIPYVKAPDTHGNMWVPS
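Signal: AlphaScreen proximity between streptavidin donor and anti-FITC acceptor beads on intact substrate. Reaction: Tdp1 1 nM, substrate 15 nM final, 5 min RT after 15 min compound preincubation.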
ELG1 DNA repair: ELG1-dependent DNA repair inhibition; HEK293T ELG1-luciferase reporter, luminescence, 16 h; DNA damage induced by 5-fluorouridine; Potency, µM (top dose mostly 46.1 µM), for inactives: at the top dose activity change, negative = inhibition, hits mostly inhibitors; 330,000 compounds, 2.3% hits; AID 504467; further: potency means the concentration at half of the fitted maximal effect; nearly all actives have a fitted effect of over 55% in size
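Overnight (16 hr) co-exposure of 2,000 cells/well to 5-fluorouridine and compound at 37 °C preceded detection. Luciferase was quantified via ONE-Glo luminescence; loss of signal denotes inhibition.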
IL1B secr inh: inhibitors of inflammasome signaling (IL-1 beta secretion); 360,000 compounds, 4.7% hits; THP-1 LPS/ATP IL-1B secretion, AlphaLISA, 16 h; stronger effect = lower value; activity change, % at 57.5 µM; AID 743279; in the data active means activity change below about -50%; inconclusive means mostly about -30% to -49%
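Secreted IL-1B measured by AlphaLISA bead assay after 16 h compound exposure of THP-1 cells; compounds (final up to 57.5 uM) added 1 h before LPS (250 ng/mL) and ATP (1.25 mM) stimulation; lower signal means less secretion.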
DT40 TDP1 no CPT: qHTS for Inhibitors of human tyrosyl-DNA phosphodiesterase 1 (TDP1): qHTS in cells in absence of CPT. DT40 Tdp1-/- hTDP1 cells, no CPT, ATP luminescence, 48 h. Potency, µM (highest dose often 46.2 µM), for the others: at the highest dose activity change, negative = growth inhibition, most hits filed as inhibitors. 420,000 compounds, 15% hits. AID 686978, 2013; further: potency means the concentration at half of the fitted maximal effect; nearly all actives have a fitted effect of over 55% in size
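Seeded 400 DT40-hTDP1 cells/well (vehicle DMSO, no 20 nM CPT); pinned compounds; ≥48 hr at 37 °C; CellTiter-Glo luminescence as viability measure.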
TDP1 cell CPT: growth inhibition of DT40 Tdp1-/-;hTDP1 cells with camptothecin (screen for TDP1 inhibitors); Potency, µM (doses to about 46.2 µM), for inactives: top-dose activity change, negative = growth inhibition, hits mostly inhibitors; chicken DT40 Tdp1-/-;hTDP1 cells + 20 nM CPT, ATP luminescence, 48 h; 420,000 compounds, 12% hits; further: potency means the concentration at half of the fitted maximal effect; nearly all actives have a fitted effect of over 55% in size
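Chicken DT40 Tdp1-/- cells stably complemented with human TDP1 were seeded at 400 cells/well in medium containing 20 nM camptothecin, exposed to pin-transferred compounds, and grown at 37 °C for at least 48 hr. Viability was read as ATP luminescence.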
Giardia killer: kills Giardia lamblia | activity change, % at 7.66 µM, hits read low | Giardia lamblia trophozoite viability | 340,000 compounds, 0.15% hits; in the data active means activity change below about -80%; inconclusive means between about -30% and that limit;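 further: parasites exposed to compound for two days anaerobically before the ATP read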
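Luminescent ATP signal served as the viability read-out, measured 15-30 min after adding ATP detection reagent to trophozoites that had been incubated with compounds for 48 hrs at 37 deg C anaerobically at 100 cells/well.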
An asterisk follows results filed as active; u = inconclusive; x = no result given; [ ] = remark or other dose. Unless noted, the call rests on the fitted dose curve; in most records, active means well fitted curve in the direction sought with a large enough effect; inconclusive means small, poorly fitted or top-dose-only effect, or another doubt; inactive means no such curve, though single readings can be large; an effect the other way counts as inactive or inconclusive. On the % scale 0 is the no-effect control and ±100 the full control effect.

SMILES	TDP1 inh	ELG1 DNA repair	IL1B secr inh	DT40 TDP1 no CPT	TDP1 cell CPT	Giardia killer
O=C(Nc1ccccc1)Nc1cccc(C(F)(F)F)c1	1%	-13%	-27	u	u	-7
O=C1CCCC=C1[C@H](O)c1ccc([N+](=O)[O-])cc1	7%[21 µM]	x	x	x	x	x
COCCNC(=O)C1CCC(=O)N(c2ccc(OC)cc2)C1c1ccc(OC)c(OC)c1 (stereo unspecified)	5%	1%	-10	1%	3%	-21
Cc1cccc(N(C)C(=O)CCS(=O)(=O)c2ccc3c(c2)oc(=O)n3C)c1	5%	x	x	u	u	x
COc1ccc(S(=O)(=O)N2CCCCC2)cc1NC(=O)Cn1cnc2c1c(=O)n(C)c(=O)n2C	-3%	12%	14	-21%	3%	-13
COc1ccccc1N(CC(=O)Nc1ccc(C)c(Cl)c1)S(=O)(=O)c1ccc(C)cc1	x	x	x	18µM*	21µM*	x
COc1ccccc1Oc1cn[nH]c1-c1ccc(OCC(=O)NN)cc1O	x	-18%	-14	-18%	-12%	1
Cc1ccccc1NC(=O)c1c2c(nc3ccccc13)C(=O)N(C1CCCCC1)C2	6%	x	x	21µM*	u	x
COc1ccc(Nc2nnc(-c3ccc(C(=O)NCCO)cc3)c3ccccc23)cc1	x	-20%	-30	6.5µM*	3.3µM*	1
COC(=O)[C@]12CCCCC=C1N(CCC1=CCCCC1)C(=O)[C@H](CC(=O)NCCc1ccccc1OC)C2	x	x	-52*	u	16µM*	x
CC1CCN(S(=O)(=O)c2ccc3c(c2)N(CC(=O)NC(C)C)C(=O)CS3)CC1	3%	x	x	-12%	0%	x
Cc1ccc(S(=O)(=O)C(C#N)c2nc3ccccc3nc2N2CCCC2)cc1 (stereo unspecified)	2%	u	7	u	-29%	8
COc1cc(OC)c2ccc(=O)oc2c1C(CCN1CCN(c2ccccc2)CC1)c1ccc(N(C)C)cc1 (stereo unspecified)	24%	14%	11	u	15µM*	5
COc1ccc(C(O)c2ncc(-c3cccc(OC)c3)[nH]2)cc1 (stereo unspecified)	x	x	-5	-22%	-7%	x
CCC(=O)Nc1nc2ccc(S(C)(=O)=O)cc2s1	2%	27%	54	-2%	-2%	23
COc1ccc2cc(C(C)C(=O)NC3CCC(O)CC3)ccc2c1 (stereo unspecified)	x	-4%	-3	-12%	19%	-12
COc1ccc(-n2nc3c(N4CCC(C(=O)NCCc5ccco5)CC4)nnc(C)c3c2C)cc1	-2%	7%	-51*	u	u	-5
CCN(CC)S(=O)(=O)c1ccc2oc(C(=O)NC3CCCc4ccccc43)c(C)c2c1 (stereo unspecified)	6%	u	-1	10µM*	15µM*	-12
CC1CCCN(CCCNC(=O)c2cc3c(Cl)nc4ccccc4c3s2)C1 (stereo unspecified)	3%	u	x	7.3µM*	10µM*	9
CC(C)N(C(=S)Nc1cccnc1)c1ccccc1	4%	6%	7	-26%	-17%	-13
Cc1ccc(CC(=O)N2CCN(C(=O)C3CCCO3)CC2)cc1 (stereo unspecified)	2%	1%	20	24%	-2%	-8
Cc1cc(Cl)c(S(=O)(=O)N2CCCC2)cc1OCC(N)=O	-3%	12%	-8	-3%	3%	1
CC(C)c1ccc(S(=O)(=O)c2cnc(SCC(=O)Nc3cccc(C(F)(F)F)c3)nc2N)cc1	2%	x	x	u	u	x
CCc1cc2c(=O)c(-c3nc4ccccc4n3C)c(C)oc2c(CN2CCOCC2)c1O	5%	-14%	-16	9.2µM*	8.2µM*	12
COc1cccc(/C=N/n2c(N)c(S(=O)(=O)c3cccs3)c3nc4ccccc4nc32)c1	2%	u	5	u	-24%	0
SMILES	TDP1 inh	ELG1 DNA repair	IL1B secr inh	DT40 TDP1 no CPT	TDP1 cell CPT	Giardia killer
Cc1cccc2cc(CN(Cc3cccs3)C(=S)NCC3CCCO3)c(=O)[nH]c12 (stereo unspecified)	-3%	16µM*	-12	u	u	-7
CN(C)c1cccc(-c2cc(Nc3ccc(C(C)(C)C)cc3)ncn2)c1	x	x	0	u	21µM*	x
O=C(Nc1cccc2[nH]ncc12)c1ccc(F)cc1	2%	u	6	7.3µM*	u	-8
O=C(Nc1cccc(Oc2ccccc2)c1)C1Cc2c(-c3ccc4c(c3)OCO4)ccnc2O1 (stereo unspecified)	x	x	-4	u	u	x
CCN1C(=O)c2ccccc2Sc2ccc(NC(=O)Nc3cc(C)cc(C)c3)cc21	6%	x	x	6.5µM*	12µM*	x
C=CCNC(=O)COc1ccc(Oc2ccccc2)cc1	-6%	13%	-28	26µM*	15µM*	-4
CCOC(=O)C1(Cc2cccc(OC)c2)CCN(Cc2ccc(OC)c(OC)c2)CC1	0%	u	-22	21µM*	u	9
Cc1cc(=O)oc2cc(NC(=O)CN3C(=O)NC(C)(c4ccccc4)C3=O)ccc12 (stereo unspecified)	x	8%	0	-15%	10%	18
CN(C)C(=O)c1ccc(-c2ccc3ncnc(N4CCC(C(=O)O)CC4)c3c2)cc1	x	x	x	-2%	-9%	x
S=C(NCc1ccccc1)N1CCN(c2cccc(Cl)c2)CC1	-3%	u	-72*	u	-12%	-1
Cc1ccccc1CC1CCN(CCCNC(=O)Nc2ccccc2)CC1	x	-1%	u	u	u	8
COc1ccc(-c2nc3scc(CCNS(=O)(=O)c4ccc(F)c(C(F)(F)F)c4)n3n2)cc1OC	5%	x	x	13µM*	15µM*	x
O=C1C(Cl)=C(N2CCC(C(=O)O)CC2)C(=O)c2ccccc21	-5%	-20%	0	16µM*	15µM*	18
O=C(COC(=O)c1cccs1)Nc1cccc(Cl)c1	0%	20%	5	23%	-4%	5
O=C1OC2(c3ccccc31)c1cc(Br)c(O)c(Br)c1Oc1c2cc(Br)c(O)c1Br	x	x	x	-21%	-7%	x
Cc1cc(C(=O)N2CCCc3ccccc32)ccc1[N+](=O)[O-]	x	8%	-10	-24%	-5%	-14
O=C(c1ccc(Br)cc1)N1CCN(CCc2ccncc2)CC1	-3%	x	x	u	u	x
CC(Oc1cccc(Cl)c1)C(=O)NCc1ccc(S(N)(=O)=O)cc1 (stereo unspecified)	5%	-3%	13	26µM*	u	-11
